Screens from PubChem.
TAR Tat displ: TAR RNA-Tat peptide displacers, HIV-1, primary screen, biochemical, FRET, FAM/TAMRA-labeled Tat; z-score (test concentration not listed); AID 1259389, 2018; HIV-1 TAR RNA, Tat peptide displacement FRET; hits give high values; 0.6% of 100,000 active; active means z-score of 3 or more in at least 2 runs
CDC25B-CDK2 inh: primary biochemical HTRF screen for blockers of M-phase inducer phosphatase 2 binding to CDK2/cyclin A; P30305+P24941; HTRF CDC25B-CDK2/CyclinA binding, anti-His/anti-Flag; hits give high values; z-score (concentration not given with the values); 0.72% of 94,000 active; in the data active means z-score above about 3.2
An asterisk follows results filed as active; · = no result shown. Compounds with a hit are over-represented: about 0.86% of the library has one in this group of screens.

SMILES | TAR Tat displ | CDC25B-CDK2 inh
CCn1c2ccc(Br)cc2c2cc(Br)ccc21 | · | -2.2
O=C1/C(=C\c2ccc3c(c2)OCO3)SC(=S)N1Cc1ccc(Cl)c(Cl)c1 | · | 0.29
O=C1CCCC2=C1C(c1cccs1)n1nc(SCc3cccc(F)c3)nc1N2 (stereo not drawn) | 1.4 | -2.7
CC(=O)OC[C@H]1O[C@@H](OCc2ccccc2)[C@H](OC(C)=O)[C@@H](OC(C)=O)[C@@H]1OC(C)=O | · | -0.63
Cc1cccc(CSc2nc3c(c(=O)[nH]2)C(c2ccc(O)c(O)c2)CC(=O)N3)c1 (stereo not drawn) | 12* | -0.51
CCOc1cc(/C=C2\SC(=Nc3cccc(Cl)c3C)NC2=O)ccc1O | · | 0.82
O=C(NC1CCSC1=O)c1ccc(-c2ccccc2)cc1 (stereo not drawn) | 2 | -3.2
CCc1cccc(-n2nnc(S(=O)(=O)c3ccccc3)c2C)c1 | 1.3 | -0.83
COc1ccc(C2CC(=O)N3CN(C)CSC3=C2C#N)c(OC)c1 (stereo not drawn) | -1.3 | 5.2*
CC(N)=NCCCC[C@@H](N)C(=O)O | · | 0.56
CN1C(=O)CSc2ccc(NC(=O)NCc3cccnc3)cc21 | 0.5 | 4.8*
Cc1ccc(-c2nc(CN3CCN(S(=O)(=O)N(C)C)CC3)c(C)o2)cc1 | 0.38 | ·
O=C(O)c1cc(-c2ccco2)nc2ccc(Br)cc12 | 6.4* | ·
CN1CCc2nc3sc(C(=O)c4ccc(Cl)cc4)c(N)c3cc2C1 | -6.5 | 19*
Cc1cccc2c3c(ccc12)C1=C(C(=O)C3=O)[C@@H](C)CO1 | 17* | ·
Cc1ccc(NC2=NC(C)(C)N=C(N)N2)cc1C | · | 2.9
CC(C)CCNC(=O)c1ccc2c(=O)[nH]c3c(C(=O)NC(C)C)sc(=S)n3c2c1 | 2.2 | ·
CC(=O)c1ccc(NC(=S)NC(NC(=O)c2cccc(Cl)c2)C(Cl)(Cl)Cl)cc1 (stereo not drawn) | · | 3.2*
N#CC1=C2SCN(c3ccc(Br)cc3)CN2C(=O)CC1c1cccc(F)c1 (stereo not drawn) | -3 | 6.6*
Cc1cc(C)c2c(CC(=O)Nc3sc4c(c3C(=O)NCC3CCCO3)CCCC4)coc2c1 (stereo not drawn) | 1.8 | -0.77
O=C(CN1c2ccc(Br)cc2-c2ccccc2S1(=O)=O)Nc1cccc(F)c1 | -0.14 | -0.1
CCn1nc(C)c(CNC(=O)Nc2cc(F)ccc2F)c1C | -1.7 | ·
CC(C)N1C(=O)C(Cc2nc3ccccc3c(=O)n2CCCO)c2ccccc21 (stereo not drawn) | 0.59 | 0.36
O=C(NCC1CCN(C2CCCC2)C1)Nc1ccc2c(c1)OCO2 (stereo not drawn) | 1.5 | -2.1
O=C(O)CCN1C(=O)SC(Nc2cccc3ccccc23)C1=O (stereo not drawn) | · | -6.3
SMILES | TAR Tat displ | CDC25B-CDK2 inh
N#CC1=C2SCN(Cc3ccco3)CN2C(=O)CC1c1ccc(Br)cc1 (stereo not drawn) | 2.1 | -1.8
Cc1ccc2cc3c(nc2c1)N(C(=O)C(C)C)CC3 | 0.54 | 1.6
c1ccc(-n2nnnc2Oc2cccc(CNCc3cccnc3)c2)cc1 | 21* | ·
c1ccc2c(OCCCOc3cccc4cccnc34)cccc2c1 | · | 6.2*
O=C(COc1ccc(Br)cc1)Nc1ccc(-n2cnnn2)cc1 | 2.1 | -0.52
Nc1ccc2nc(SCC(=O)c3ccc(-c4ccccc4)cc3)sc2c1 | · | 17*
O=C(/C=C/c1ccccc1)Nc1ccc2c(c1)C(=O)c1ccccc1C2=O | · | -4.1
COc1ccccc1N1CSC2=C(C#N)C(c3ccccc3)CC(=O)N2C1 (stereo not drawn) | -2.2 | 4.9*
O=C(NCCCN1CCc2ccccc2C1)Nc1ccc(Br)cc1 | -2 | 9.2*
CCOC(=O)c1sc2ncnc(Oc3ccc(C)cc3)c2c1C | 0.72 | ·
Cc1sc2c(c1C)CSC(C(=O)NCc1ccco1)=C2 | 3.6* | ·
CC1Sc2ccc(S(=O)(=O)CCC(=O)NCc3ccccn3)cc2NC1=O (stereo not drawn) | 2.8 | ·
Nc1cccc2nsnc12 | · | -2.1
COC(=O)c1ccc([C@@H]2Nc3ccc(C(=O)O)cc3[C@@H]3C=CC[C@@H]32)cc1 | 7.4* | 0.2
CCOC(=O)C1CCN(c2csc3ccccc3c2=O)CC1 | 1.5 | ·
CN1C(=O)CSc2ccc(NC(=O)NCc3ccc(F)cc3)cc21 | -0.54 | 1.9
O=C(O)c1cc(-c2ccc(O)cc2)nc2ccc(Br)cc12 | · | -1.1
COc1ccc(OC)c(NC(=O)c2cnc3ccc(C)cn3c2=O)c1 | 1.5 | -2.5
O=C(O)CN(CCN(CC(=O)O)Cc1ccccc1O)Cc1ccccc1O | 2.2 | ·
CN(Cc1ccccc1)C(=O)CSc1nc(-c2ccccc2)nc2cc(=O)[nH]n12 | 10* | ·
CN(CC(=O)N1CCCC1)S(=O)(=O)c1cc2c(cc1Cl)NC(=O)CO2 | 0.93 | ·
O=c1cc(-c2ccccc2)oc2c(O)c(O)ccc12 | 19* | -2.1
CCN(CC)C(=O)c1sc(NC(=O)c2cc(-c3ccc(C)o3)nc3ccccc23)c(C(N)=O)c1C | 8.5* | 0.85
Oc1cc2c(cc1O)C1c3ccc(O)c(O)c3OCC1(O)C2 (stereo not drawn) | 29* | ·
Cc1noc2ncnc(N3CCCC(C(=O)N4CCOCC4)C3)c12 (stereo not drawn) | 1.4 | ·
SMILES | TAR Tat displ | CDC25B-CDK2 inh
CCNS(=O)(=O)c1cc2c3c(c1)CCN3C(=O)CC2 | 0.85 | ·
COC(=O)C[C@H]1C(C)(C)C(OC(C)=O)[C@]2(O)C=C3C(CC[C@]4(C)C3CC(=O)O[C@H]4c3ccoc3)C1(C)C2=O (stereo partly drawn) | 1.3 | ·
CCCNC(=O)CN(C)c1nnc(N2CCCCC2=O)s1 | 1.3 | ·
O=C1c2ccccc2-c2onc3c(N4CCN(C(=O)c5ccco5)CC4)cc(NCc4ccco4)c1c23 | 15* | 1.6
CCc1ccc(C2Nc3cccc4cccc(c34)N2)cc1 | 35* | -1.1
CCC[B-]1(CCC)OC(Nc2ccc3ccccc3c2)=Nc2scc[n+]21 | · | 4.2*
CC(C)NC(=O)C1=Cc2cc(Br)ccc2OC1 | 0.89 | ·
COC(=O)c1sc2ccccc2c1S(=O)(=O)NC(C)c1ccccc1 (stereo not drawn) | -0.46 | ·
O=C(NCCc1c[nH]c2ccccc12)Nc1ccc(F)cc1F | -0.67 | -2.4
CCOc1ccc(S(=O)(=O)Nc2ccc3c(c2)N(S(=O)(=O)c2ccccc2)CCC3)cc1 | 0.39 | ·
CCn1nc(C)c(CNS(=O)(=O)CC)c1C | -0.27 | ·
N#CC1=C2SCN(Cc3ccccc3)CN2C(=O)CC1c1ccc(Br)cc1 (stereo not drawn) | -2.3 | -0.18
O=C1CCCc2oc3c(cc(NS(=O)(=O)c4cccc([N+](=O)[O-])c4)c4ccccc43)c21 | · | -0.92
COC(=O)c1sc2ccccc2c1S(=O)(=O)Nc1ccc(F)cc1 | 0.03 | ·
CCc1cc2c(cc3c(=O)n(CC(=O)NCCc4c[nH]c5ccccc45)nc(CC)n32)s1 | -1.2 | -1.8
c1ccc(NC2=Nc3scc[n+]3[B-](c3ccccc3)(c3ccccc3)S2)cc1 | · | -1.9
CN1C(C(=O)Nc2sc3c(c2C(N)=O)CCCC3)=CC(c2ccco2)=NS1(=O)=O | 0.79 | -1.4
COc1ccc(C2CC(=O)N3CN(c4ccc(CCO)cc4)CSC3=C2C#N)cc1 (stereo not drawn) | 0.63 | 6*
O=C(CSc1nc(-c2cccs2)nc2cc(=O)[nH]n12)Nc1ccccc1 | 0.68 | ·
